We go through 40 compounds from PubChem BioAssay (NCI).

About 83,000 compounds went through this panel and 20% of them were active in at least one assay; those are over-represented in the sample as a whole.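 Percent growth is the endpoint: 0 to 100 indicates growth inhibition (40 means 60% inhibition), 0 means no net growth, and negative values indicate cell death.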 Calls of active or inactive are those of the source.

The subject of the test is M14 melanoma. As to the kind of experiment: NCI-60 one-dose screen, 48 h (100 = growth as untreated, 0 = no growth, -100 = all killed). As to conditions: 10 µM unless noted. As for the experimental part:
Growth inhibition of the M14 human tumor cell line is measured as a screen for anti-cancer activity. Cells are grown in 96 well plates and exposed to the test compound for 48 hours. Compounds are tested at a single concentration, which is 10^-5 M for most compounds. The reported endpoint is percent growth (GI% or GIPRCNT), where numbers from 0 - 100% represent growth inhibition, and numbers from -100% - 0 represent cell death. For example, a value of 40 represents 60% growth inhibition. A value of 0 means no net growth occurred over the course of the experiment. A value of -40 indicates 40% of cells at the beginning of the experiment died by the end of the experiment. A value of -100 means all cells are dead at the end of the experiment.
NCI-60 Human Tumor Cell Lines Screen was performed using the standard one-dose NCI protocol, which is described in more detail at https://dtp.cancer.gov/discovery_development/nci-60/default.htm.
Compounds with GIPRCNT values below 10 were considered active. Activity score was based on GIPRCNT using the following formula: […]
Score is 0 for GIPRCNT values of 100 or above, 50 for GIPRCNT values of 0, and 100 for GIPRCNT values of -100.
Consider `O=C(CC1(O)C(=O)N(Cc2ccccc2)c2ccc(Cl)cc21)c1ccc(C(=O)NCC2CCC3(CC2)OOC2(CCCCC2)OO3)cc1` (stereo not given), for which the growth is 25.5% (inactive).
The result for `CC(=O)/C=C/c1ccc2c(c1)OCO2` reads 100% (inactive).
On to `CC(C)=CCC[C@H](C(=O)O)[C@@H]1CC[C@]2(C)C3=C(CC[C@@]12C)[C@@]1(C)CC[C@H](O)C(C)(C)[C@@H]1CC3`, for which the growth was 85.9% (inactive).
For the compound `CC1CN1CCCCN1CC1C` (stereo not given), the growth is 107% (inactive).
For the compound `C=CC1=C[C@@H]2[C@@H]3O[C@]4(CC[C@H](O4)[C@@H](C)C[C@@H](O)C3=O)C[C@H](O)C3=NCC[C@@]32CC1`, the growth is -79% (active).
Consider `NC(=O)c1c(Br)n(C2OC(CO)C(O)C2O)c2ncnc(N)c12` (stereo not given), for which the growth is 2.28% (active).
On to `CN1CC(=O)N(O)C1(C)c1cccnc1` (stereo not given), for which the growth was 105% (inactive).
In the case of `CCc1ccccc1[C@@H]1C[C@]2(C)CCO[C@@H]2OO1`, the growth was 104% (inactive).
For the compound `CC(=O)O[C@H]1C(=O)[C@@]2(C)[C@H]([C@H](OC(=O)c3ccccc3)[C@]3(O)C[C@H](OC(=O)[C@H](OC(=O)OCC4COC(C)(C)O4)[C@@H](NC(=O)c4ccccc4)c4ccccc4)C(C)=C1C3(C)C)[C@]1(OC(C)=O)CO[C@@H]1C[C@@H]2O` (stereo not given in full), the growth is -14.7% (active).
`NC(=Nc1ccccc1)N[N+](=O)[O-]`: the growth was 99.9% (inactive).
Regarding `CC(C)(C)C(=O)OCOP(=O)(OCOC(=O)C(C)(C)C)C1CCCN(O)C1=O` (stereo not given), the growth was 26.6% (inactive).
`CCN(CCO)C(Cc1ccccc1)c1ccccc1` (stereo not given): the growth was 89% (inactive).
`CN[C@]1(c2ccccc2Cl)CCCC[C@H]1NCCCN1CCN(C)CC1`: the growth was 98.9% (inactive).
As for `O=C(Nc1ccncc1F)c1cn(CC2CC2)c2ccccc12`, the growth was 108% (inactive).
Take `CC[CH2][Sn]([Cl])([Cl])[CH2]CC`: the growth was 83.4% (inactive).
As for `ClCCN(CCCl)c1ccc(OCc2ccccc2)cc1`, the growth is 41.9% (inactive).
Take `C/C(=C\c1ccn(-c2ccc(N)cc2)n1)[C@@H]1C[C@@H]2O[C@]2(C)CCC[C@H](C)[C@H](O)[C@@H](C)C(=O)C(C)(C)[C@@H](O)CC(=O)O1`: the growth is -17% (active).
Consider `N#CC1(c2ccccc2)CCN(Cc2ccccc2)CC1`, for which the growth was 106% (inactive).
As to `O=C1C2C(C(=O)[N]1[Hg][c]1ccccc1)C1(Cl)C(Cl)=C(Cl)C2(Cl)C1(Cl)Cl` (stereo not given), the growth was -82.3% (active).
As for `CCC(=O)Nc1ccc(Cl)c(Cl)c1`, the growth is 103% (inactive).
In the case of `CC(C)=CCC/C(C)=C/C=N\N=C(/N)N[N+](=O)[O-]`, the growth is 102% (inactive).
The result for `O=C(O)c1c(Cl)n(Cc2ccc(O)cc2)c2ccc(O)cc12` reads 98% (inactive); that for `Brc1ccc2c(c1)c(-c1nc(-c3c[nH]c4ncccc34)cs1)cn2CCN1CCCCC1`, 15.8% (inactive).
With `CCOC(=O)CCN(C)C1=Nc2ccc(Cl)cc2C(c2ccccc2)=[N+]([O-])C1`, the growth is 113% (inactive).
For `CC[C@H](C)[C@H](NC(=O)[C@H]1CCCCN1C)C(=O)N(C)[C@H](C[C@@H](OC(C)=O)c1cccc(C(=O)N[C@@H](Cc2ccccc2)C[C@H](C)C(=O)O)n1)C(C)C`, the growth was 10% (inactive).
For the compound `Cc1cc(-c2nc3cc(F)ccc3[se]2)cc(F)c1N`, the growth was 90.3% (inactive).
For `CC1=C(CN)C2=C(C)C3(CC3)[C@@](C)(O)C(=O)C2=C1`, the growth was 96.1% (inactive).
With `Cc1cc(NC(=O)NCc2ccc(N3C(N)=NC(N)=NC3(C)C)cc2)ccc1S(=O)(=O)F`, the growth was 29.5% (inactive).
Consider `CC(CO)NC1CCCCC1` (stereo not given), for which the growth is 102% (inactive).
Consider `CCC(C)(C)[C@H](NC(=O)[C@H]1CCCCN1C)C(=O)N(C)[C@H](C[C@@H](OC(C)=O)c1nc(C(=O)N[C@@H](Cc2ccccc2)C[C@H](C)C(=O)O)cs1)C(C)C`, for which the growth is -19.3% (active).
Take `Cc1sc2c(c1C)C(c1ccc(Cl)cc1)=N[C@@H](CC(=O)OC(C)(C)C)c1nnc(C)n1-2`: the growth is 43% (inactive).
In the case of `CN(C)C(=O)Oc1ccccc1`, the growth is 103% (inactive).
With `O=P(N1CC1)(N1CC1)N1CCc2ccccc21`, the growth was 104% (inactive).
The result for `O=C(CN1CCN(C(=O)c2ccco2)CC1)Nc1ccc(Cl)cc1C(=O)c1ccccc1Cl` reads 90.4% (inactive).
For `C[C@@]12CC[C@@H](O)C[C@@H]1CC[C@H]1[C@H]2CC[C@@]2(C)[C@H](c3ccc(=O)oc3)CC[C@@]12O`, the growth was -50.7% (active).
For `COc1cc([C@@H]2c3cc4c(cc3[C@H](OC(C)=O)[C@H]3COC(=O)[C@@H]23)OCO4)cc(OC)c1OC`, the growth was -15.2% (active).
Consider `C[C@@H]1O[C@@H](O[C@H]2C[C@@H](O)[C@]3(CO)C4C(CC[C@]3(O)C2)[C@@]2(O)CC[C@H](C3=CC(=O)OC3)[C@@]2(C)C[C@H]4O)[C@H](O)[C@H](O)[C@H]1O` (stereo not given in full), for which the growth was -86.2% (active).
The result for `COc1cc([N+](=O)[O-])c2nc(C)ccc2c1[N+](=O)[O-]` reads 92.5% (inactive); that for `COc1ccc(-n2c(C)nc3cc(OC)c(OC)cc3c2=O)cc1OC`, 106% (inactive); that for `CC(=O)O[C@@H]1CC[C@]2(C)[C@H]3CC[C@]4(C)C(=O)CC[C@H]4[C@@H]3C[C@@H]3SC(N)=N[C@@]32C1`, 41.1% (inactive).
